# From PubChem
# The list is not random: actives were taken first. Their share in the collection is about 11%.
# ALDH1A1 block = qHTS Assay for Inhibitors of Aldehyde Dehydrogenase 1 (ALDH1A1); 220,000 compounds, 7.3% hits; Aldehyde dehydrogenase 1A1 (Homo sapiens), P00352; Potency, µM (doses to about 75.3 µM), for the others: at the top dose activity, negative = inhibition, actives largely listed as inhibitors; Purified ALDH1A1, NADH fluorescence, propionaldehyde substrate; AID 1030, 2008;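 note: potency is the fitted concentration of half-maximal effect; plate controls were no enzyme wells and a reference inhibitor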
# HPGD block = qHTS Assay for Inhibitors of HPGD (15-Hydroxyprostaglandin Dehydrogenase); 15-hydroxyprostaglandin dehydrogenase [NAD(+)] (Homo sapiens), P15428; purified HPGD, NADH fluorescence kinetic, PGE2 substrate; Potency, µM, for inactives: at the top dose activity change, negative = inhibition, hits mostly inhibitors; 150,000 compounds, 4.3% hits; note: potency is the fitted concentration of half-maximal effect
# Target sequence (P15428 whole entry, looked up): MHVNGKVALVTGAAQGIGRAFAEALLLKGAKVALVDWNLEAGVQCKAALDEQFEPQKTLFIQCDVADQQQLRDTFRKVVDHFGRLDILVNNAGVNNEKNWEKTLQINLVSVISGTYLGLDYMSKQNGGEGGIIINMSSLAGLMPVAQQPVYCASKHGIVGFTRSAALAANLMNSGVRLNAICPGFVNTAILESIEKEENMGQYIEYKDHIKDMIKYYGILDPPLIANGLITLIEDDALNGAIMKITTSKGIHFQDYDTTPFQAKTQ
#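 20 nM HPGD preincubated 15 min at room temperature with compound in 50 mM Tris-HCl pH 8, 0.01% Tween 20. Started with 1 mM NAD+ and 30 uM prostaglandin E2; NADH fluorescence (360/450 nm) read 5 times over 30-s intervals, last minus first.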
# PNC inhibitor = High Content Assay for Compounds that inhibit the Assembly of the Perinucleolar Compartment; PC3M PTB-GFP, PNC prevalence imaging, 16 h; active compounds read low; activity change (PNC), negative = inhibition, % at 10 µM; 140,000 compounds, 3.1% hits;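 active = readout at or below -70, meaning at least 70% loss of cells showing the perinucleolar compartment, a nuclear body marking cancer cells; inconclusive = readout between -30 and a set limit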;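 note: plate controls were DMSO wells for no effect and camptothecin positive control wells for full effect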
#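 Compounds are pinned in duplicate onto adhered PC3M cells stably expressing GFP-tagged PTB and incubated 16 h at 37 C. Cells are then fixed, nuclei stained with Hoechst, and PNC-positive cells counted.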
# * marks the source's active call; other numbers are inactive results; ? = inconclusive; . = not tested or not shown; [ ] = another dose, or the depositor's remark. Unless noted, calls come from the whole dose curve; as a rule, active = well fitted inhibition curve with a large enough effect (not every such curve was filed as active); inconclusive = small, poorly fitted or top-dose-only effect, or another doubt; inactive = no such curve, though single readings can be large or run the other way. Unless noted, % is set by controls: 0 for no effect and ±100 for the full control effect.
SMILES,ALDH1A1 block,HPGD block,PNC inhibitor
CCCCCCCCCCCCC(C(=O)O)C(C)C(=O)O (configuration not stated),5%,-19%,.
CCOc1ccc2noc3c2c1C(=O)c1ccccc1-3,?,-12%,?
O=C(O)c1ccc(N/N=C/c2cccc(F)c2)cc1,20µM*,?,11
CC(C)Sc1nc(N2CCCC2)c2c(c1C#N)CC(C)(C)OC2,-13%,-10%,48
CC(C)=NOc1nc(N(C)C)nc(N(C)C)n1,17%,-3%,3
Cc1cccc(CSc2ncnc3ccccc23)c1,-2%,.,.
Cc1c(/C=C/C(=O)c2ccccc2)cnn1C,?,?,62
O=C(NC(=S)Nc1ccc(S(=O)(=O)N2CCCC2)cc1)c1cccs1,13%,?,13
CC(NC(=O)/C(=C/c1cccc([N+](=O)[O-])c1)NC(=O)c1ccco1)C(=O)O (configuration not stated),0%,-13%,-28
CCCC12CN3CC(C)(CN(C1)C3c1ccc(OC)cc1)C2=O (configuration not stated),?,-1%,3
O=C1c2ccccc2NC2(CCCCC2)N1N=C1CCCCC1,?,?,-27
CC(C)(C)c1ccc(OCCNC(=S)NC(=O)c2cccnc2)cc1,?,-13%,16
C=C(C)CC(Nc1ccc(OC)cc1)c1ccco1 (configuration not stated),-6%,.,.
CCc1ccc(OCC(=O)NC(C)C)cc1,0%,.,.
Cc1ccc(S(=O)(=O)NCCCCCC(=O)Nc2cccc(C)c2)cc1,?,-5%,51
CC(C)(O)c1cc(=O)sc2nc3ccccc3n12,3%,-11%,-100*
O=C(C1CC1)N1CCc2[nH]c3ccccc3c2C1,1%,-8%,-6
COC(=O)COc1ccc(S(=O)(=O)NCCC2=CCCCC2)cc1,22µM*,-1%,10
COc1ccc2c(=O)c3c(=O)n(Cc4ccco4)c(C(C)C)nc3oc2c1,9.5µM*,-28%,-18
O=S(=O)(NC1=NCCC1)c1ccc(F)cc1F,4%,.,.
CC1(C)CC(N=C=O)CC(C)(CN=C=O)C1 (configuration not stated),?,-4%,.
CCOc1cc(C(=O)NCCCn2ccnc2)cc(OCC)c1OCC,0%,-11%,83
COc1ccc(N2CCN(C(=O)c3ccc(Br)cc3)CC2)c([N+](=O)[O-])c1,13µM*,.,.
CCOC(=O)c1c(NC(=O)CN2CCCc3ccccc32)sc(C)c1CC,?,-15%,86
Cc1ccc(C(=O)NNC(=O)CCN2C(=O)C3CCCCC3C2=O)cc1 (configuration not stated),1%,-5%,-16
SMILES,ALDH1A1 block,HPGD block,PNC inhibitor
COc1ccc(CNS(=O)(=O)c2ccc(OC)cc2)cc1,-7%,-5%,-12
COc1ccc(NC(=S)NC(NC(=O)c2cccc(Cl)c2)C(Cl)(Cl)Cl)c([N+](=O)[O-])c1 (configuration not stated),18µM*,-12%,13
O=S(=O)(Nc1ccc2c3c(cccc13)CC2)c1ccc(F)cc1,13µM*,-15%,-16
Cc1cc(C(=O)Nc2nnc(-c3ccccc3)s2)no1,-5%,-29%,-98*
Cn1c(SCc2ccccn2)nnc1-c1ccccc1,7%,.,.
C=CC[C@@H]1C=C[C@@H](O/N=C2/[C@H]3O[C@@H]3[C@@H](O)[C@H]3[C@H]2CCn2c(=O)n(-c4ccccc4)c(=O)n23)[C@@H](CO)O1,8%[13.5 µM],.,.
CC(C)c1ccc(NC(=O)NC2CC3CCC(C2)N3Cc2cccs2)cc1 (configuration not stated),-1%,.,.
CN(CCCNC(=O)CSc1cc(=O)n(C)c2ccc(Cl)cc12)Cc1ccccc1,-1%,.,.
O=C(NCc1ccccn1)C1CCCN(Cc2cnn(-c3ccccc3)c2-n2cccc2)C1 (configuration not stated),7%,-2%,-8
COc1cc(OC)c(OC)cc1/C=C/C(=O)c1ccc(NS(=O)(=O)c2ccc(C)cc2)cc1,-13%,-27%,-23
Cc1nc2cc(NCc3cc([N+](=O)[O-])ccc3O)ccc2n1Cc1ccccc1,-4%,.,.
COC(=O)CSc1nnc(-c2ccco2)n1Cc1ccco1,14µM*,-20%,3
CCOC(=O)c1c(C)n(-c2ccc(C)cc2)c2c(CC(C)=O)c(Br)c(OC)c(O)c12,7%,-4%,35
CCOC(=O)c1c(NC(=O)OC)sc2c1CCC2,-14%,-4%,10
Cc1ccc(S(=O)(=O)CCC(=O)OCc2ccc(Cl)c(Cl)c2)cc1,?,-14%,-112*
Cc1cc(C)n(-c2nnc3n2N=C(c2c[nH]c4ccccc24)CS3)n1,-3%,-9%,-12
COc1ccc(C(=O)OCCN2CCOCC2)cc1,-2%,-8%,-100*
CSCCC(NC(=O)c1ccc(Cl)cc1)C(=O)OCC(=O)Nc1cc(Cl)ccc1C#N (configuration not stated),-7%,-12%,-2
Cc1ccc(C(CC(=O)N2CCCC2)c2ccccc2)c(O)c1C (configuration not stated),6%,7.9µM*,15
CCC1CCc2c(sc(NC(=O)C3CC=CCC3C(=O)O)c2C#N)C1 (configuration not stated),1.8µM*,32µM*,8
Cc1cccc(N(CC(=O)Nc2ccc(CC#N)cc2)S(C)(=O)=O)c1,3%,-4%,-84*
Cc1cccc(N/C=C(\[N+](=O)[O-])S(=O)(=O)c2ccccc2)c1C,25µM*,.,.
Cc1cc(F)ccc1OC1C=CC(c2ccc3c(c2)OCO3)OC1CO (configuration not stated),0%[13.5 µM],.,.
O=C(COC(=O)/C=C/c1cccs1)NC(c1ccccc1)c1ccccc1,10%,-3%,-119*
COc1ccc(NC(=O)CCN2CCN(S(=O)(=O)c3ccc(OC)cc3)CC2)cc1,-12%,.,.
SMILES,ALDH1A1 block,HPGD block,PNC inhibitor
O=C(O)c1cc(NS(=O)(=O)c2ccc(N3CCOCC3)c([N+](=O)[O-])c2)cc(C(=O)O)c1,7%,-3%,10
CCCOc1c(OC)cccc1C1CC(=O)Nc2cc3c(cc21)OCCO3 (configuration not stated),-1%,-4%,22
COc1ccc(Cn2c(S(=O)(=O)CC(N)=O)nc3ccccc32)cc1[N+](=O)[O-],7.1µM*,.,.
Cc1ccc(-c2nc3ccc(NS(=O)(=O)c4ccccc4)cc3[nH]2)o1,8.9µM*,40%,52
CCN(C(=O)CN1CCN(S(=O)(=O)c2cc(Cl)ccc2Cl)CC1)c1c(N)n(Cc2ccccc2)c(=O)[nH]c1=O,5%,-3%,?
C=CCN(c1ccccc1Cl)S(=O)(=O)c1cccc(C(=O)OCC(=O)N(C)C2CCS(=O)(=O)C2)c1 (configuration not stated),5%,.,.
COc1ccc(NC(=O)CSc2nc(N)c3cc4c(nc3n2)CCCC4)cc1,?,-8%,?
COC(=O)NC(/C(C(=O)OC)=C(\C)NCc1ccccc1)c1ccc(Cl)cc1 (configuration not stated),-2%[13.5 µM],.,.
Cc1cc2ccccn2c1C(=O)c1ccncc1,-1%,2%,48
CCc1ccc(C(=O)CSC2=C(C#N)C(c3ccco3)C(C(C)=O)=C(C)N2)cc1 (configuration not stated),?,?,34
Cc1c(-c2ccccc2)oc2c(C(=O)N3CCN(c4ccc([N+](=O)[O-])cc4)CC3)cccc2c1=O,3.5µM*,-18%,8
Cc1occc1C(=O)N/N=C/C=C/c1ccccc1[N+](=O)[O-],-7%,.,.
O=C(c1ccc(F)cc1)N1CCCCC(Sc2nnnn2-c2ccccc2)C1=O (configuration not stated),4.5µM*,-17%,?
COc1ccc(CCNC(=O)CCn2c(SCC#N)nc3ccccc3c2=O)cc1OC,20µM*,-2%,-8
CC1(C(=O)OCC(=O)Nc2cccc(S(=O)(=O)NC3=NCCCCC3)c2)CC1(Cl)Cl (configuration not stated),-2%,.,.
O=C(O)C1CCC(N2C(=O)C3C4CCC(C4)C3C2=O)CC1 (configuration not stated),14%,.,.
